Experimental data reported in ChEMBL document CHEMBL3988442, “University of Dundee, Small-Polar-MMV Screening Library” (2021).

Legend:
[1] = target: T1, Aspartate--tRNA(Asp/Asn) ligase (Mycobacterium tuberculosis (strain ATCC 25618 / H37Rv)) (UniProt P9WFW3); test: Assay for Asp RNA synthetase-1 from Mycobacterium tuberculosis; assay type: functional; parameters: scale not given: direction of the effect not stated beside the values; settings: 30 µM; further: in the data most compounds retested in dose-response had high values
T1 sequence (whole entry): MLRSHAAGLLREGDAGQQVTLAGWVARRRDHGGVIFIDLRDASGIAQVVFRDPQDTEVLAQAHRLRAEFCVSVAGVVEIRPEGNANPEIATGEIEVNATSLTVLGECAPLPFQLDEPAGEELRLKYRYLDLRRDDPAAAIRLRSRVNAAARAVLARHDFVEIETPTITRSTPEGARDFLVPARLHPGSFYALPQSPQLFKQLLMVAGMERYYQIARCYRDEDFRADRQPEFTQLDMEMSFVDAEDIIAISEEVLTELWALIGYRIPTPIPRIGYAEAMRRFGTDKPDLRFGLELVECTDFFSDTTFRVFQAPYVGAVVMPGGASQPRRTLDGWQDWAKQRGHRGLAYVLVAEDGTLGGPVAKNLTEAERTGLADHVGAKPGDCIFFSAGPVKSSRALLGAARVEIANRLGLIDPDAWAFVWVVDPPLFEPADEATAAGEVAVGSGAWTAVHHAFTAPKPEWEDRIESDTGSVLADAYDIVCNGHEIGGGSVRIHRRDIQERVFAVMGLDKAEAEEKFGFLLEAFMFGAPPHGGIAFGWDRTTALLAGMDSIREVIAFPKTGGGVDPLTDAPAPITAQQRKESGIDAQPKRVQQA

[2] = target: Shiga toxin 2 (Escherichia coli O157:H7) (UniProt P09385+P09386); test: E. coli 0.157:H7 Shiga Toxin SOP - stx2 screening assay; assay type: functional; parameters: scale not given: direction of the effect not stated beside the values; settings: 30 µM

| SMILES | Percent Effect [1] [%] | Percent Effect [2] [%] |
| --- | --- | --- |
| CC(C)Cc1noc(CN2CCN(C(=O)c3ccco3)CC2)n1 | -0.114 | -20 |
| COc1cccc(C(=O)NS(=O)(=O)c2cccc(C#N)c2)c1OC | 0.0291 | 2.55 |
| N#Cc1cn(C2CC2)c(=O)n(CC(O)c2ccccc2F)c1=O (stereo not drawn) | 0.3 | 14.2 |
| Cc1ccc(NC(=O)CNc2cccc3c2CCCC3)c(Br)c1 | -0.719 | 7.99 |
| CCn1cc(Br)c(C(=O)NCc2cccnc2)n1 | 7.19 | -69.5 |
| CC(C)COCc1cncc2c1CCN(Cc1cnn(C)c1)C2 | -0.981 | -36.8 |
| Cc1nc(C)n(C2CCCN(C(=O)CCCOc3ccccc3)C2)n1 (stereo not drawn) | -1.97 | 3.84 |
| Cc1cccc(NC2CCN(C(=O)Nc3cccc4[nH]ccc34)CC2)n1 | -0.4 | -50 |
| CN(Cc1cc(-c2ccccc2)no1)C1CCCN(c2cccnn2)C1 (stereo not drawn) | -2.03 | -0.584 |
| COc1cccc(C(=O)N2CCCC(C(=O)CCc3ccccc3)C2)c1 (stereo not drawn) | 4.2 | -7.01 |
| Cc1ccc(OC2(C(=O)O)CCN(C(=O)c3ccc(F)cc3)CC2)cn1 | -4.69 | 10.4 |
| CCc1nc(C2CCCN(C(=O)CCn3ccccc3=O)C2)no1 (stereo not drawn) | -0.767 | 7.71 |
| CCOc1ncccc1NC(=O)NC1CCCN(c2ncccn2)C1 (stereo not drawn) | 0.879 | -17.5 |
| Cc1n[nH]c(C2CN(C(=O)c3cnc[nH]3)CCO2)n1 (stereo not drawn) | 1.76 | 23.8 |
| Cc1cnn(CC2CCCN2C(=O)CCc2ccsc2)c1 (stereo not drawn) | -3.37 | 14.6 |
| CN(C)S(=O)(=O)N1C[C@@H]2CC[C@H](C1)N(Cc1ccc3nsnc3c1)C2 | -2.42 | -1.59 |
| CCN(CC)c1ccc(NS(=O)(=O)c2cncc(F)c2)cn1 | 1.66 | -27.3 |
| O=C(c1ccoc1)N1CC[C@@H]2[C@H]1CCC(=O)N2c1ccccc1 | 1.49 | 1.4 |
| Cc1ccc(Oc2ccc(NC(=O)NCC3CCOC3)cn2)cc1C (stereo not drawn) | 0.322 | -6.2 |
